From ChEMBL document CHEMBL4513141, “CO-ADD screening of NIH (USA) - Clinical Collection” (2021)
Results with a measured potency or affinity are listed apart.

Tests used:
Staphylococcus aureus = settings: Concentration 20 uM; ASSAY_TEST Inhibition of Bacterial Growth; detection method Absorption (OD600); MEDIA CAMHB; plate type 384well; NBS; CORNING #3640; time 18 hr
Escherichia coli = settings: Concentration 20 uM; ASSAY_TEST Inhibition of Bacterial Growth; detection method Absorption (OD600); MEDIA CAMHB; plate type 384well; NBS; CORNING #3640; time 18 hr

| SMILES | Inhibition (Staphylococcus aureus) [%] | Inhibition (Escherichia coli) [%] |
| --- | --- | --- |
| Cl.Cn1c(NCCN(CCO)CCCc2ccc([N+](=O)[O-])cc2)cc(=O)n(C)c1=O | -11.53 | 3.31 |
| NS(=O)(=O)c1cc2c(cc1C(F)(F)F)NC(Cc1ccccc1)NS2(=O)=O (centres undefined) [BENDROFLUMETHIAZIDE] | 4.68 | -3.75 |
| Cc1cnc(C(=O)NCCc2ccc(S(=O)(=O)NC(=O)NC3CCCCC3)cc2)cn1 [GLIPIZIDE] | 13.08 |  |
| CN(Cc1cnc2nc(N)nc(N)c2n1)c1ccc(C(=O)N[C@@H](CCC(=O)O)C(=O)O)cc1.O | 8.23 |  |
| CCCc1cc(=O)[nH]c(=S)[nH]1 [PROPYLTHIOURACIL] | 17.4 | 8.71 |
| O=C1CCC(N2C(=O)c3ccccc3C2=O)C(=O)N1 (centres undefined) [THALIDOMIDE] | 9.61 | -2.18 |
| COc1ccc([C@@H]2Sc3ccccc3N(CCN(C)C)C(=O)[C@@H]2OC(C)=O)cc1.Cl [DILTIAZEM HYDROCHLORIDE] | 12.74 | 5.44 |
| CCC(=O)[N-]S(=O)(=O)c1ccc(-c2c(-c3ccccc3)noc2C)cc1.[Na+] [PARECOXIB SODIUM] | 0.13 | 6.4 |
| COc1ccc(-c2oc3c(CC=C(C)C)c(O[C@@H]4O[C@H](CO)[C@@H](O)[C@H](O)[C@H]4O)cc(O)c3c(=O)c2O[C@@H]2O[C@@H](C)[C@H](O)[C@@H](O)[C@H]2O)cc1 [ICARIIN] | 11.47 | -5.7 |
| CC(C)[N+](C)(CCOC(=O)C1c2ccccc2Oc2ccccc21)C(C)C.[Br-] [PROPANTHELINE BROMIDE] | 16.95 | 4.45 |
| O=C1Nc2ccc(Cl)cc2[C@@](C#CC2CC2)(C(F)(F)F)O1 [EFAVIRENZ] | 10.66 | -2.05 |
| CCCCC(=O)N(Cc1ccc(-c2ccccc2-c2nnn[nH]2)cc1)[C@H](C(=O)O)C(C)C | 14.82 | 3.3 |
| CCOC(=O)N1CCC(=C2c3ccc(Cl)cc3CCc3cccnc32)CC1 [LORATADINE] | 11.88 |  |
| CNC(=C[N+](=O)[O-])NCCSCc1ccc(CN(C)C)o1.Cl [RANITIDINE HYDROCHLORIDE] | -17.46 | 4.52 |
| COc1ccc2cc([C@H](C)C(=O)[O-])ccc2c1.[Na+] [NAPROXEN SODIUM] | 6.58 |  |
| COc1ccc(CN2CCN(C(c3ccc(F)cc3)c3ccc(F)cc3)CC2)c(OC)c1OC.Cl.Cl | 8.66 | -0.33 |
| C=C[C@H]1CN2CC[C@H]1C[C@@H]2[C@@H](O)c1ccnc2ccc(OC)cc12 [QUINIDINE] | 10.07 | -1.55 |
| CC1=C(C(=O)O)N2C(=O)[C@@H](NC(=O)[C@H](N)c3ccccc3)[C@H]2SC1.O [CEPHALEXIN] | -0.36 |  |
| O=C1N=C([O-])NC1(c1ccccc1)c1ccccc1.[Na+] [PHENYTOIN SODIUM] | 10.31 | 2.45 |
| CCC1=C[C@H]2CN(C1)Cc1c([nH]c3ccccc13)[C@@](C(=O)OC)(c1cc3c(cc1OC)N(C)[C@H]1[C@@](O)(C(=O)OC)[C@H](OC(C)=O)[C@]4(CC)C=CCN5CC[C@]31[C@@H]54)C2.O=C(O)C(O)C(O)C(=O)O.O=C(O)C(O)C(O)C(=O)O | 13.36 | 2.61 |

| SMILES | Inhibition (Staphylococcus aureus) [%] | Inhibition (Escherichia coli) [%] |
| --- | --- | --- |
| O=C1C(CC[S+]([O-])c2ccccc2)C(=O)N(c2ccccc2)N1c1ccccc1 (centres undefined) [SULFINPYRAZONE] | 18.52 | 6.57 |
| O=C(C1CCCCC1)N1CC(=O)N2CCc3ccccc3C2C1 (centres undefined) [PRAZIQUANTEL] | 20.65 | 3.85 |
| CC(Oc1c(Cl)cccc1Cl)C1=NCCN1.Cl (centres undefined) [LOFEXIDINE HYDROCHLORIDE] | 7.96 | 0.12 |
| CCN(CC)CCOC(=O)C1(C2CCCCC2)CCCCC1.Cl [DICYCLOMINE HYDROCHLORIDE] | 8.61 | 0.37 |
| C[C@]12CCC(=O)C=C1CC[C@@H]1[C@@H]2[C@@H](O)C[C@@]2(C)[C@H]1CC[C@]2(O)C(=O)CO [HYDROCORTISONE] | 7.72 |  |
| CN(C)CCOC(c1ccccc1)c1ccccc1.Cl [DIPHENHYDRAMINE HYDROCHLORIDE] | -13.43 |  |
| C[C@@H]1C[C@H]2[C@@H]3C[C@H](F)C4=CC(=O)C(Cl)=C[C@]4(C)[C@@]3(F)[C@@H](O)C[C@]2(C)[C@@]1(O)C(=O)CO [HALOMETASONE] | 3 | 4.02 |
| CC(=O)O[C@]1(C(C)=O)CC[C@H]2[C@@H]3C=C(C)C4=CC(=O)CC[C@]4(C)[C@H]3CC[C@@]21C [MEGESTROL ACETATE] | 14.19 | 0.92 |
| COC(=O)C1=C(C)NC(C)=C(C(=O)O[C@@H]2CCCN(Cc3ccccc3)C2)[C@@H]1c1cccc([N+](=O)[O-])c1.Cl | 8.73 | -0.62 |
| CN(C)CCCN1c2ccccc2Sc2ccc(Cl)cc21.Cl [CHLORPROMAZINE HYDROCHLORIDE] | 10.22 | 2.59 |
| Cl.O[C@@H](c1cc(C(F)(F)F)nc2c(C(F)(F)F)cccc12)[C@H]1CCCCN1 | 36.85 | 7.08 |
| Cn1nnc2c(C(N)=O)ncn2c1=O [TEMOZOLOMIDE] | 8.98 | 6.63 |
| CC(C)[N+]1(C)C2CCC1CC(OC(=O)C(CO)c1ccccc1)C2.[Br-] (centres undefined) | 9.02 |  |
| C=C1/C(=C\C=C2/CCC[C@]3(C)[C@@H]([C@H](C)/C=C/[C@@H](O)C4CC4)CC[C@@H]23)C[C@@H](O)C[C@@H]1O [CALCIPOTRIENE] | 9.78 | 4.8 |
| CC12CCC(=O)C=C1CCC1C2CCC2(C)C1CCC2(O)C(=O)CO (centres undefined) | 8.54 | -7.68 |
| CC(C)(C(=O)O)c1ccc(C(O)CCCN2CCC(C(O)(c3ccccc3)c3ccccc3)CC2)cc1.Cl (centres undefined) [FEXOFENADINE HYDROCHLORIDE] | 11.48 |  |
| CS(=O)(=O)c1ccc(C2=C(c3ccccc3)C(=O)OC2)cc1 [ROFECOXIB] | 8.94 | -7.03 |
| CCCN(CCC)S(=O)(=O)c1ccc(C(=O)O)cc1 [PROBENECID] | 13.34 | 1.2 |
| CN1CC(=O)N2[C@H](c3ccc4c(c3)OCO4)c3[nH]c4ccccc4c3C[C@@H]2C1=O | 6.36 | 0.57 |
| COc1ccccc1OCC(O)CN1CCN(CC(=O)Nc2c(C)cccc2C)CC1.Cl.Cl (centres undefined) [RANOLAZINE HYDROCHLORIDE] | 15.16 | -4.15 |

| SMILES | Inhibition (Staphylococcus aureus) [%] | Inhibition (Escherichia coli) [%] |
| --- | --- | --- |
| Clc1ccc2c(c1)C(N1CCNCC1)=Nc1ccccc1O2 [AMOXAPINE] | 3.79 | 7 |
| CC(C)(C#N)c1cc(Cn2cncn2)cc(C(C)(C)C#N)c1 [ANASTROZOLE] | -10.48 | 4.02 |
| CC(=O)O[C@H]1C[C@@H]2CC[C@@H]3[C@H](CC[C@@]4(C)[C@H]3C[C@H]([N+]3(C)CCCCC3)[C@@H]4OC(C)=O)[C@@]2(C)C[C@@H]1N1CCCCC1.[Br-] [VECURONIUM BROMIDE] | -16.09 | 5.67 |
| CCS(=O)(=O)CCn1c([N+](=O)[O-])cnc1C [TINIDAZOLE] | 16.09 | -5.72 |
| CC(N)C12CC3CC(CC(C3)C1)C2.Cl (centres undefined) [RIMANTADINE HYDROCHLORIDE] | 6.08 | -3.07 |
| CC(C(=O)O)c1cccc(C(=O)c2ccccc2)c1 (centres undefined) [KETOPROFEN] | 6.88 | -2.29 |
| Nc1c2c(nc3c1CCC3)CCCC2 [IPIDACRINE] | 16.52 | 5.57 |
| O=C(O)c1cc2ccccc2c(Cc2c(O)c(C(=O)O)cc3ccccc23)c1O.OCCOCCN1CCN(C(c2ccccc2)c2ccc(Cl)cc2)CC1 [HYDROXYZINE PAMOATE] | 11.96 | 0.33 |
| c1ccc2[nH]c(-c3cscn3)nc2c1 [THIABENDAZOLE] | 9.35 | 1.68 |
| CN(C)CC[C@@H](c1ccc(Br)cc1)c1ccccn1.O=C(O)/C=C\C(=O)O [DEXBROMPHENIRAMINE MALEATE] | 4.45 | 5.01 |
| Nc1ccc2cn[nH]c2c1 | -30.24 | 5.89 |
| Nc1nc(Cl)nc2c1ncn2[C@@H]1O[C@H](CO)[C@@H](O)[C@H]1O | -10.52 | 3.01 |
| CC(=O)O.NCc1ccc(S(N)(=O)=O)cc1 [MAFENIDE ACETATE] | 12.98 | 1.36 |
| CCOC(=O)OC(C)OC1=C(C(=O)Nc2ccccn2)N(C)S(=O)(=O)c2ccccc21 (centres undefined) [AMPIROXICAM] | 16.07 | -0.97 |
| Nc1ncnc2c1ncn2[C@@H]1O[C@H](CO)C[C@@H]1O.O | 7.37 | 1.02 |
| CCN1CC(CCN2CCOCC2)C(c2ccccc2)(c2ccccc2)C1=O.Cl (centres undefined) | -18.77 | 2.66 |
| C[C@@H]1C[C@H]2[C@@H]3CCC4=CC(=O)C=C[C@]4(C)[C@@]3(F)[C@@H](O)C[C@]2(C)[C@H]1C(=O)CO [DESOXIMETASONE] | 0.95 | 7.14 |
| CN(C)CCCN1c2ccccc2CCc2ccc(Cl)cc21.Cl [CLOMIPRAMINE HYDROCHLORIDE] | 14.19 | 7.04 |
| CCN1CCCC1CNC(=O)c1cc(S(=O)(=O)CC)c(N)cc1OC (centres undefined) [AMISULPRIDE] | 15.04 | -7.41 |
